# Data taken from PMC5540273 (PLoS ONE, 2017).
# Like-named read-outs stand apart in the source and are kept apart here.
# Tests used:
# [1] = system: CLK2; settings: concentration: 1 μM,replicates: in singlicate; n = 1
# [2] = system: CLK3; settings: concentration: 1 μM,replicates: in singlicate; n = 1
# [3] = system: CLK4; settings: concentration: 1 μM,replicates: in singlicate; n = 1
# [4] = system: CSF1R-autoinhibited; settings: concentration: 1 μM,replicates: in singlicate; n = 1
# [5] = system: CSF1R; settings: concentration: 1 μM,replicates: in singlicate; n = 1
# [6] = system: CSK; settings: concentration: 1 μM,replicates: in singlicate; n = 1
# [7] = system: CSNK1A1L; settings: concentration: 1 μM,replicates: in singlicate; n = 1
# [8] = system: CSNK1A1; settings: concentration: 1 μM,replicates: in singlicate; n = 1
# [9] = system: CSNK1D; settings: concentration: 1 μM,replicates: in singlicate; n = 1
# [10] = system: CSNK1E; settings: concentration: 1 μM,replicates: in singlicate; n = 1
# [11] = system: CSNK1G1; settings: concentration: 1 μM,replicates: in singlicate; n = 1
# [12] = system: CSNK1G2; settings: concentration: 1 μM,replicates: in singlicate; n = 1
# [13] = system: CSNK1G3; settings: concentration: 1 μM,replicates: in singlicate; n = 1
# [14] = system: CSNK2A1; settings: n = 1
# [15] = system: CSNK2A2; settings: n = 1
# [16] = system: T1, CTK; settings: concentration: 1 μM,replicates: in singlicate; n = 1
# T1 construct: gene MATK
# [17] = system: DAPK1; settings: concentration: 1 μM,replicates: in singlicate; n = 1
# [18] = system: DAPK2; settings: concentration: 1 μM,replicates: in singlicate; n = 1
# [19] = system: DAPK3; settings: concentration: 1 μM,replicates: in singlicate; n = 1
# [20] = system: T2, DCAMKL1; settings: concentration: 1 μM,replicates: in singlicate; n = 1
# T2 construct: gene DCLK1
# [21] = concentration: 1 μM,replicates: in singlicate
# 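Also: KINOMEscan kinase panel screen.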
smiles,measurement,setting,value
O=C(Nc1cccc(Oc2ccc3nccn3n2)c1)Nc1cccc(C(F)(F)F)c1,%Inh,[1],0%
same,%Inh,[2],0%
same,%Inh,[3],0%
same,%Inh,[4],0%
same,%Inh,[5],99.8%
same,%Inh,[6],12%
same,%Inh,[7],3%
same,%Inh,[8],0%
same,%Inh,[9],2%
same,%Inh,[10],11%
same,%Inh,[11],0%
same,%Inh,[12],0%
same,%Inh,[13],26%
same,%Inh,[14]; [21],0%
same,%Inh,[15]; [21],3%
same,%Inh,[16],49%
same,%Inh,[17],14%
same,%Inh,[18],0%
same,%Inh,[19],0%
same,%Inh,[20],0%
C[C@@H](Oc1cc(-n2cnc3cc(-c4ccncc4)ccc32)sc1C(N)=O)c1ccccc1Cl [GSK479719],%Inh,[1],28%
same,%Inh,[2],5%
same,%Inh,[3],68%
same,%Inh,[4],0%
same,%Inh,[5],29%
same,%Inh,[6],0%
same,%Inh,[7],15%
same,%Inh,[8],0%
same,%Inh,[9],17%
same,%Inh,[10],8%
same,%Inh,[11],13%
same,%Inh,[12],0%
same,%Inh,[13],23%
same,%Inh,[14]; [21],0%
same,%Inh,[15]; [21],35%
same,%Inh,[16],21%
same,%Inh,[17],61%
same,%Inh,[18],30%
same,%Inh,[19],22%
same,%Inh,[20],0%
Cc1ccc2c(-c3ccnc(Nc4ccc(C(F)(F)F)cc4)n3)cnn2n1 [GW819776],%Inh,[1],72%
same,%Inh,[2],31%
same,%Inh,[3],67%
same,%Inh,[4],0%
same,%Inh,[5],11%
same,%Inh,[6],0%
same,%Inh,[7],0%
same,%Inh,[8],7%
same,%Inh,[9],31%
same,%Inh,[10],19%
same,%Inh,[11],0%
same,%Inh,[12],14%
same,%Inh,[13],0%
same,%Inh,[14]; [21],18%
same,%Inh,[15]; [21],35%
same,%Inh,[16],24%
same,%Inh,[17],19%
same,%Inh,[18],0%
same,%Inh,[19],25%
same,%Inh,[20],34%
C[C@@H]1CCN(C(=O)N2CCCC2)C[C@@H]1N(C)c1ncnc2[nH]ccc12,%Inh,[1],8%
same,%Inh,[2],0%
same,%Inh,[3],24%
same,%Inh,[4],0%
same,%Inh,[5],0%
same,%Inh,[6],0%
same,%Inh,[7],0%
same,%Inh,[8],27%
same,%Inh,[9],0%
same,%Inh,[10],13%
same,%Inh,[11],2%
same,%Inh,[12],0%
same,%Inh,[13],0%
same,%Inh,[14]; [21],35%
same,%Inh,[15]; [21],5%
same,%Inh,[16],19%
same,%Inh,[17],23%
same,%Inh,[18],0%
same,%Inh,[19],9%
same,%Inh,[20],46%
C[C@@H](Oc1cc(-n2cnc3ccc(-c4ccncc4)cc32)sc1C(N)=O)c1ccccc1Cl [GSK483724],%Inh,[1],83%
same,%Inh,[2],37%
same,%Inh,[3],97.1%
same,%Inh,[4],0%
same,%Inh,[5],14%
same,%Inh,[6],11%
same,%Inh,[7],17%
same,%Inh,[8],0%
same,%Inh,[9],28%
same,%Inh,[10],44%
same,%Inh,[11],9%
same,%Inh,[12],14%
same,%Inh,[13],29%
same,%Inh,[14]; [21],52%
same,%Inh,[15]; [21],89%
same,%Inh,[16],0%
same,%Inh,[17],0%
same,%Inh,[18],0%
same,%Inh,[19],19%
same,%Inh,[20],88%
COc1cccc(OC)c1C(=O)Nc1cccc(-c2nn3ccccc3c2-c2ccnc(Nc3cccc(F)c3)n2)c1 [GSK361065],%Inh,[1],21%
same,%Inh,[2],0%
same,%Inh,[3],0%
same,%Inh,[4],4%
same,%Inh,[5],60%
same,%Inh,[6],18%
same,%Inh,[7],0%
same,%Inh,[8],25%
same,%Inh,[9],9%
same,%Inh,[10],64%
same,%Inh,[11],14%
same,%Inh,[12],17%
same,%Inh,[13],3%
same,%Inh,[14]; 1 µM,0%
same,%Inh,[15]; 1 µM,23%
same,%Inh,[16],21%
same,%Inh,[17],10%
same,%Inh,[18],6%
same,%Inh,[19],0%
same,%Inh,[20],16%
CCCC(=O)Nc1n[nH]c2ncccc12 [SB-601436],%Inh,[1],0%
same,%Inh,[2],22%
same,%Inh,[3],0%
same,%Inh,[4],0%
same,%Inh,[5],0%
same,%Inh,[6],8%
same,%Inh,[7],4%
same,%Inh,[8],0%
same,%Inh,[9],0%
same,%Inh,[10],2%
same,%Inh,[11],0%
same,%Inh,[12],0%
same,%Inh,[13],7%
same,%Inh,[14]; [21],1%
same,%Inh,[15]; [21],0%
same,%Inh,[16],30%
same,%Inh,[17],0%
same,%Inh,[18],0%
same,%Inh,[19],0%
same,%Inh,[20],0%
CC(C(=O)NC1CCN(c2ccnc(Nc3ccc(F)cc3)n2)C1)c1ccc(Cl)cc1 (stereo not shown) [GSK1379713],%Inh,[1],0%
same,%Inh,[2],0%
same,%Inh,[3],8%
same,%Inh,[4],0%
same,%Inh,[5],0%
same,%Inh,[6],0%
same,%Inh,[7],3%
same,%Inh,[8],22%
same,%Inh,[9],0%
same,%Inh,[10],3%
same,%Inh,[11],0%
same,%Inh,[12],0%
same,%Inh,[13],18%
same,%Inh,[14]; [21],1%
same,%Inh,[15]; [21],0%
same,%Inh,[16],0%
same,%Inh,[17],0%
same,%Inh,[18],0%
same,%Inh,[19],0%
same,%Inh,[20],0%
